# Experimental data as given in ChEMBL document CHEMBL1961873, “Compounds: GSK PKIS; Assays: Nanosyn kinase panel” (2012).
# What was measured:
# [1] = target: T1, Inhibitor of nuclear factor kappa-B kinase subunit epsilon (Homo sapiens) (UniProt Q14164); settings: at 1 µM;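 note: reported values are averaged percent inhibition figures against human IKKε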
# T1 sequence (whole entry): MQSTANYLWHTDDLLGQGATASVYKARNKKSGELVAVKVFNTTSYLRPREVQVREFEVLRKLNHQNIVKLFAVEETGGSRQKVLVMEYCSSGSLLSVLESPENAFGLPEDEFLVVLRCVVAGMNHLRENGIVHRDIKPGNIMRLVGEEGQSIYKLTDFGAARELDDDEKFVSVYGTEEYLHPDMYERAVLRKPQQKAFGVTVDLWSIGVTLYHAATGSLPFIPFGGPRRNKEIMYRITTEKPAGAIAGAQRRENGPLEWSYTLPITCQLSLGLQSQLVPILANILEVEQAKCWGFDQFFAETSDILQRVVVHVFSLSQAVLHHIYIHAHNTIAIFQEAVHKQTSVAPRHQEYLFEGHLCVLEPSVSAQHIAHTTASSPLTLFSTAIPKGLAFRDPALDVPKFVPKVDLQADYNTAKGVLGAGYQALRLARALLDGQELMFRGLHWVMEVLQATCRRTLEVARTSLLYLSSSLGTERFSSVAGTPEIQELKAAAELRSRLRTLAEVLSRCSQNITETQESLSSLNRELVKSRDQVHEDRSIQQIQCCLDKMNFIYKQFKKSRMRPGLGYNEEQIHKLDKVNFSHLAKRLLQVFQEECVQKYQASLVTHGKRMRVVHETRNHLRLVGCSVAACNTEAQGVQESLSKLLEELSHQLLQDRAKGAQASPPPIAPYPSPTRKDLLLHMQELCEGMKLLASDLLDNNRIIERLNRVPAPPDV
# [2] = target: T2, Serine/threonine-protein kinase Nek1 (Homo sapiens) (UniProt Q96PY6); settings: at 0.1 µM
# T2 sequence (whole entry): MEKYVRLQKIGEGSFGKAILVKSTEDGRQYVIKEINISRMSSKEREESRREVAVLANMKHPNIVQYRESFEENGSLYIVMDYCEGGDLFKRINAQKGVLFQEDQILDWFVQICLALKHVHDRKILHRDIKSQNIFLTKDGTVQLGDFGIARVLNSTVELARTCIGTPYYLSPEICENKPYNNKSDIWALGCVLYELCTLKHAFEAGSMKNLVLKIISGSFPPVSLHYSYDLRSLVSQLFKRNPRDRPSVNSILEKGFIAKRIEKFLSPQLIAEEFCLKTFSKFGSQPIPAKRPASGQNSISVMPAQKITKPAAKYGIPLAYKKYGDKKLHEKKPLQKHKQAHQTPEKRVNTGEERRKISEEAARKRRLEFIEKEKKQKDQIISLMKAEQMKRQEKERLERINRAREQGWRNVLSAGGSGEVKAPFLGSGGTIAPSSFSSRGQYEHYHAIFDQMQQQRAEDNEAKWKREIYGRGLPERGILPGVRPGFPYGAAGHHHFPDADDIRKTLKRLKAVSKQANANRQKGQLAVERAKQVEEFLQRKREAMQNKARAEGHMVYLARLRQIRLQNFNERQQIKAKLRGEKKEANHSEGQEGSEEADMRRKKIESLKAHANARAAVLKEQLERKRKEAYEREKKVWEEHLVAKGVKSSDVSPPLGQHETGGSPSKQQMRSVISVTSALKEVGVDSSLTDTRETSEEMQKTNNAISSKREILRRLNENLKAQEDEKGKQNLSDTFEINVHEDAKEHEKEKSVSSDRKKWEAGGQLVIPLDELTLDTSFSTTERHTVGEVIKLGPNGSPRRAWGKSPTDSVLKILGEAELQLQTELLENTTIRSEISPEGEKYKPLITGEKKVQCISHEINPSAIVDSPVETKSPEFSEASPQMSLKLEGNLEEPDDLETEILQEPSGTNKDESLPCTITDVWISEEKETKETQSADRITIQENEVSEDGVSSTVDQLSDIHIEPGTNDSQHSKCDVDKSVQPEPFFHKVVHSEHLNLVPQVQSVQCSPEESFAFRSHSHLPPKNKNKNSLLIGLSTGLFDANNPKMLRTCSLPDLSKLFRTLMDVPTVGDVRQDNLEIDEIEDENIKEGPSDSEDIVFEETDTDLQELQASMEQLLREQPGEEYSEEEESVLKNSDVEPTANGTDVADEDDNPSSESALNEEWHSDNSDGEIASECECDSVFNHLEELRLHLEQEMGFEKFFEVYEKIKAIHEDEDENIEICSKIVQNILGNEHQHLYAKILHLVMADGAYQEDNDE
# [3] = target: T2, Serine/threonine-protein kinase Nek1 (Homo sapiens); settings: at 1 µM
# [4] = target: T3, Serine/threonine-protein kinase Nek2 (Homo sapiens) (UniProt P51955); settings: at 0.1 µM
# T3 sequence (whole entry): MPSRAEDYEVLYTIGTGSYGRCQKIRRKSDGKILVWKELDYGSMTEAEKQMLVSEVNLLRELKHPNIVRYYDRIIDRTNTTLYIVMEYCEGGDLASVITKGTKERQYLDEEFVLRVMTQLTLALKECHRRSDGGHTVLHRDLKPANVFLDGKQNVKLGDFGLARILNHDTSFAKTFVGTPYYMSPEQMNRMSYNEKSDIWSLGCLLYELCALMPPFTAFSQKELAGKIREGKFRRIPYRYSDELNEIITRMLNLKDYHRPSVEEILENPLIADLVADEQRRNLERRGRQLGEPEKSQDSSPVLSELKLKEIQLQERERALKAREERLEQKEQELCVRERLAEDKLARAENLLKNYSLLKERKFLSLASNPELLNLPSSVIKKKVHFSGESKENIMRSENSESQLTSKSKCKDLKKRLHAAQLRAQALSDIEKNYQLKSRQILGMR
# [5] = target: T3, Serine/threonine-protein kinase Nek2 (Homo sapiens); settings: at 1 µM
# [6] = target: Serine/threonine-protein kinase Nek6 (Homo sapiens) (UniProt Q9HC98); settings: at 0.1 µM
# Sequence of Serine/threonine-protein kinase Nek6 (Homo sapiens) (Q9HC98 whole entry): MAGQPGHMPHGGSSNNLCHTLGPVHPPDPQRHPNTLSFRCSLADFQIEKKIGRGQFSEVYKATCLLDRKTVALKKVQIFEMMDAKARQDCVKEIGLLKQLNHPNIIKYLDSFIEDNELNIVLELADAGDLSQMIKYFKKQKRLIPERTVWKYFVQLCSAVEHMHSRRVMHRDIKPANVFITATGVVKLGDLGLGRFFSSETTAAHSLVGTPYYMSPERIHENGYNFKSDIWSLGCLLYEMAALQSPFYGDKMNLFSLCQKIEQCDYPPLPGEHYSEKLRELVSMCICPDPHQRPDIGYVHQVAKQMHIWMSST
# [7] = target: Serine/threonine-protein kinase Nek6 (Homo sapiens) (UniProt Q9HC98); settings: at 1 µM
# [8] = target: Serine/threonine-protein kinase Nek7 (Homo sapiens) (UniProt Q8TDX7); settings: at 0.1 µM
# Sequence of Serine/threonine-protein kinase Nek7 (Homo sapiens) (Q8TDX7 whole entry, looked up): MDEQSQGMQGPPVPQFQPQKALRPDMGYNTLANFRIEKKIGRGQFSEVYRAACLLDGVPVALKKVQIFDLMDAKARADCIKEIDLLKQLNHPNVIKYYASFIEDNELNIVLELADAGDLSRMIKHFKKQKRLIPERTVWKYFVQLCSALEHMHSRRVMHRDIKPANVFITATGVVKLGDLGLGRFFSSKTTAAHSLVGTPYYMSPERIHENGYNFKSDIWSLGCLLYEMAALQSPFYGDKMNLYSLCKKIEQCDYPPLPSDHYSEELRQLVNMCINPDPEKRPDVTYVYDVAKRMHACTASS
# [9] = target: Serine/threonine-protein kinase Nek7 (Homo sapiens) (UniProt Q8TDX7); settings: at 1 µM
# [10] = target: T4, Serine/threonine-protein kinase Nek9 (Homo sapiens) (UniProt Q8TD19); settings: at 0.1 µM;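 note: reported value is the mean percent inhibition of NEK9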
# T4 sequence (whole entry): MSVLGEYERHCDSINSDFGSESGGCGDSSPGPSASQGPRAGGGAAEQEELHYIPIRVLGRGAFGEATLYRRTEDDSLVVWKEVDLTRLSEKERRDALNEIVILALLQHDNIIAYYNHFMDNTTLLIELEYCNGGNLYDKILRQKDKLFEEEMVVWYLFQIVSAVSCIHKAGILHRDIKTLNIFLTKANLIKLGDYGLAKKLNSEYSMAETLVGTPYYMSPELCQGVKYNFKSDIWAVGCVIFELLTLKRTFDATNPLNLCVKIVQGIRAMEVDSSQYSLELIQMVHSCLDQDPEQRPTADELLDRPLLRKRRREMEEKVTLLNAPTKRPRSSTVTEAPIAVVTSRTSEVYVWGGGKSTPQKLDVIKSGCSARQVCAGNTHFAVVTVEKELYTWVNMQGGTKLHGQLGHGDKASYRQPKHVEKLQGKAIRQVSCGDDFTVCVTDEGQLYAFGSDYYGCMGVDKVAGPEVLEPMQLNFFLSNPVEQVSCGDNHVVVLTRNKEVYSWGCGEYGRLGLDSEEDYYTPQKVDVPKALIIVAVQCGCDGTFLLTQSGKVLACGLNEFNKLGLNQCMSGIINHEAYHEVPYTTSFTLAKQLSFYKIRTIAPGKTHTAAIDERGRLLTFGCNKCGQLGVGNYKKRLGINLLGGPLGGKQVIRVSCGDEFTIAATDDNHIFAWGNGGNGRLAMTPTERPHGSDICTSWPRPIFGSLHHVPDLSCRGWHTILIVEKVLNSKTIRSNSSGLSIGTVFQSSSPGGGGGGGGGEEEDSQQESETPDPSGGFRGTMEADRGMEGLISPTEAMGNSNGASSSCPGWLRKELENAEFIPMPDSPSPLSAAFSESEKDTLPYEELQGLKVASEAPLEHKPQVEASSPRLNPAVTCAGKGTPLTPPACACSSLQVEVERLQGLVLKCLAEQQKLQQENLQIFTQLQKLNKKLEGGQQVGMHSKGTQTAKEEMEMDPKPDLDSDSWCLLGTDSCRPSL
structure (smiles),measurement,setting,value
COc1cccc(-n2cnc3c(N/N=C/c4ccncc4)ncnc32)c1,inhibition,[1],4.51%
same,inhibition,[2],0%
same,inhibition,[3],9.07%
same,inhibition,[4],-1.74%
same,inhibition,[5],-1.3%
same,inhibition,[6],2.37%
same,inhibition,[7],2.69%
same,inhibition,[8],-0.81%
same,inhibition,[9],-2.76%
same,inhibition,[10],0.98%
